In the library only some 3.1% were active in any assay of this set; here they are far more common.
ELG1 repair inh = ELG1-dependent DNA repair inhibition | AID 504467 | hit rate 2.3% among 330,000 | Potency, µM (doses to about 46.1 µM), usual class: inhibitors | HEK293T ELG1-luciferase reporter, luminescence, 16 h; DNA damage induced by 5-fluorouridine; also: nearly all actives have a fitted effect of over 55% in size
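Luminescence from the luciferase reporter, measured 30 min after ONE-Glo reagent at room temperature, was the read-out. Beforehand, 2,000 cells per well were exposed for 16 hr at 37 °C to 5-fluorouridine together with compound or vehicle.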
BRCA1 expr up = activators of BRCA1 expression; MCF7-BRCA1-FFLuc reporter, luminescence, 48 h; response scale: scaled: vehicle 0%, 10 µM genistein 100%; Potency, µM (doses to about 46.1 µM), actives largely listed as activators; hit rate 1.1% among 380,000; AID 624202; also: nearly all actives have a fitted effect of over 80% in size
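MCF7 cells carrying a BRCA1-firefly luciferase reporter (2000 cells/well, phenol-red free MEM) were attached for 2 h at 37 °C, then given compounds for 48 h. Luminescence was read 15 min after luciferase reagent; activity normalized to genistein (10 microM) and DMSO.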
IL2 activator = activators of IL-2; hit rate 0.065% among 360,000; IL-2 activation reporter assay, cell-based qHTS; stimulated with anti-CD3/CD4/CD28 beads; in transgenic mouse T cells; activation, % (series mostly up to about 46 µM); in the data active = activation above about 50%; inconclusive = mostly about 30% to 49%
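Readout: EGFP and DsRed signals by fluorescent plate cytometry. Unstimulated transgenic mouse T cells received compound 60 min before antibody-bead stimulation, then incubated 18 h at 37 degrees C.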
Nrf2 ARE act = Nrf2 pathway activation; AREc32 ARE-luciferase reporter (MCF7-derived line), luminescence, 24 h; Potency, µM (doses to about 46.1 µM), most hits filed as activators; hit rate 0.31% among 410,000; also: nearly all actives have a fitted effect of over 65% in size
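For detection, Steady-Glo was added and plates sat 30 min at RT; before that, AREc32_Fluc cells grown overnight in OPTI-MEM/5% FBS had been treated with 23 nL compound for 24 hr at 37 deg C.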
Of the large screens only hits and unclear results are named; the others gave an inactive call. Unless noted, calls follow the shape of the dose curve; as a rule, active = well fitted curve in the direction sought with a large enough effect; inconclusive = small, poorly fitted or top-dose-only effect, or another doubt; inactive = no such curve, though single readings can be large; an effect the other way counts as inactive or inconclusive.

N#CC1=C(N)N2C(=C(C#N)C1c1ccc(Br)cc1)Nc1ccccc12 (stereo unspecified)	ELG1 repair inh 2.9µM
C(=N\Nc1nc(Nc2ccccc2)nc(Nc2ccccc2)n1)/c1cccnc1	ELG1 repair inh 6.51µM
Cn1c(=O)c(C(=O)COc2ccc(F)cc2Cl)c(N)n(Cc2ccccc2)c1=O	ELG1 repair inh 23µM
Cc1ccccc1OCC(O)Cn1nnc2ccccc21 (stereo unspecified)	ELG1 repair inh inconclusive, BRCA1 expr up 13µM
CCC(=O)c1ccc(OCC(O)Cn2nnc3ccccc32)cc1 (stereo unspecified)	ELG1 repair inh inconclusive, BRCA1 expr up 10µM
CCCC(=O)Nc1ccc(NC(=O)c2cccc(OC)c2)cn1	none
CCCCCOc1ccc(CSc2ncn[nH]2)cc1	ELG1 repair inh inconclusive, BRCA1 expr up 2.8µM
Cc1ccc(NC(=O)N(CCCN2CCOCC2)Cc2cc3cc4c(cc3[nH]c2=O)OCO4)cc1	none
O=C(Nc1ccc(CN2CCOCC2)cc1)c1ccc(-c2cc(Cl)ccc2Cl)o1	ELG1 repair inh 23µM
CCOc1ccc(OCC)c(NC(=O)CCc2c(C)nc3c(c2C)c(=O)n(C)c(=O)n3C)c1	none (no result: ELG1 repair inh, IL2 activator)
COc1ccc(Nc2nnc(-c3ccc(C)c(S(N)(=O)=O)c3)c3ccccc23)cc1	none (no result: ELG1 repair inh, BRCA1 expr up, IL2 activator)
COc1ccc(NC(=O)c2cc3ccccc3o2)cc1S(=O)(=O)N1CCCCC1	ELG1 repair inh 21µM
CCn1c2ccccc2c2cc(NC(=O)COC(=O)c3cc(OC)c(OC)cc3OC)ccc21	ELG1 repair inh 9.2µM
CCOC(=O)Nc1ccc2c(c1)ncn2C1CCCCC1	ELG1 repair inh inconclusive, BRCA1 expr up 13µM
O=C(Cc1ccc(Cl)cc1)Nc1ccncc1	ELG1 repair inh inconclusive
CCCOc1ccccc1-c1nc(SCC(=O)c2ccccc2)n[nH]1	none (no result: ELG1 repair inh, BRCA1 expr up, IL2 activator)
O=C1C2C(c3ccccc3)(C(=O)N1c1ccc(Cl)cc1)C2(c1ccccc1)c1ccccc1 (stereo unspecified)	ELG1 repair inh 6.5µM
COCCCNC(=S)N1CCCN(c2nc3cc(C)ccc3cc2C#N)CC1	ELG1 repair inh 21µM
COc1ccc(Cc2[nH]n3c(=O)cc(C(C)C)nc3c2-c2ccccc2)cc1	ELG1 repair inh 8.2µM
Cc1noc(C)c1COC(=O)c1ccccc1Sc1ccccc1C#N	ELG1 repair inh 23µM
Cc1c(N)ccc(-n2nc3ccccc3n2)c1C	BRCA1 expr up 11µM (no result: ELG1 repair inh)
COC(=O)[C@]12CCCCC=C1N(Cc1ccc3c(c1)OCO3)C(=O)[C@H](CC(=O)N1CCSCC1)C2	none (no result: ELG1 repair inh, BRCA1 expr up, Nrf2 ARE act)
O=C(NCCc1c[nH]c2ccccc12)c1cc(Cl)c2c(c1)OCO2	ELG1 repair inh inconclusive, BRCA1 expr up 3.5µM
Cc1cc(S(=O)(=O)c2ccc([N+](=O)[O-])cn2)ccc1Br	Nrf2 ARE act 13µM (no result: ELG1 repair inh)
c1ccc(Oc2cc(-c3ccccc3)ncn2)cc1	ELG1 repair inh inconclusive, BRCA1 expr up 11.2µM
COc1cccc(CNC(=O)COC(=O)c2ccc(S(C)(=O)=O)c([N+](=O)[O-])c2)c1	none (no result: ELG1 repair inh, IL2 activator, Nrf2 ARE act)
CC1CCCN(C(=O)COc2ccc3c(c2)OCO3)C1 (stereo unspecified)	none
Cn1c(C(=O)NCc2ccccn2)cc2c(=O)n3ccccc3nc21	ELG1 repair inh inconclusive, BRCA1 expr up 5µM
CC(NC(=O)c1ccc(NC(=O)c2nsc3ccccc23)cc1)c1ccccc1 (stereo unspecified)	none (no result: ELG1 repair inh, BRCA1 expr up, IL2 activator)
COc1cccc2[nH]c(C(=O)NCc3ccccc3)cc12	ELG1 repair inh 20.6µM
O=c1c(-c2ccc(F)cc2)coc2cc(O)ccc12	ELG1 repair inh inconclusive, BRCA1 expr up 11.2µM
O=[N+]([O-])c1ccc(NN=Cc2ccccc2)nc1	BRCA1 expr up inconclusive (no result: ELG1 repair inh)
O=[N+]([O-])c1ccc(C(O)C(CO)NC(=S)Nc2ccccc2)cc1 (stereo unspecified)	ELG1 repair inh 8.2µM
Cc1ccc(NC(=O)c2cc(N3CCOCC3)nc3ccccc23)cc1	ELG1 repair inh 15µM, BRCA1 expr up inconclusive
COc1cc2cc(CN(CCc3cccc(C)c3)C(=S)NCCCN(C)C)c(=O)[nH]c2cc1OC	none
COc1cccc2sc(N(Cc3cccnc3)C(=O)c3ccc4c(c3)OCCO4)nc12	none (no result: ELG1 repair inh, BRCA1 expr up, IL2 activator)
O=C(Nc1ccc(CN2CCOCC2)cc1)c1ccc(-c2cccc([N+](=O)[O-])c2)o1	ELG1 repair inh 13µM
CC(C)(C)Cc1c(-c2ccc(C#N)cc2)nc2c(Cl)cc(C(F)(F)F)cn12	none (no result: ELG1 repair inh)
COc1cccc(C=NNc2ccc([N+](=O)[O-])cn2)c1OC	none (no result: ELG1 repair inh)
COc1cc(-c2nn3c(C4CCCCC4)nnc3s2)cc(OC)c1OC	ELG1 repair inh 5.8µM
Cc1ccc(NC(=S)N=Nc2c(O)n(C)c3ccc(S(=O)(=O)N4CCOCC4)cc23)cc1C	none
O=c1c(S(=O)(=O)c2ccccc2)cn(Cc2ccc(F)cc2)c2cc(N3CCCCC3)c(F)cc12	none (no result: ELG1 repair inh, BRCA1 expr up, IL2 activator)
Cc1nc(-c2cc(-c3nc(-c4ccc(C(F)(F)F)cc4)no3)no2)cs1	none
CCCCN(C)CCCNC(=O)Cn1ncc2c3ccccc3n(Cc3ccccc3F)c2c1=O	none (no result: ELG1 repair inh, BRCA1 expr up, IL2 activator)
O=c1c2ccccc2ccc2ccccc12	none
COc1cc(NC(=O)CCc2c(C)nc3c(-c4ccc(F)cc4)c(C)nn3c2C)cc(OC)c1OC	none (no result: ELG1 repair inh, IL2 activator)
C=C1C=C(C(F)(F)F)n2ncc(C(=O)NCc3ccc(F)cc3)c2N1	none (no result: ELG1 repair inh, IL2 activator, Nrf2 ARE act)
CCCC(=O)N1CCN(c2nnc(-c3ccccc3)c3ccccc23)CC1	none
CC(C)OCCCNC(=O)c1c(N)n(/N=C/c2ccccn2)c2nc3ccccc3nc12	ELG1 repair inh 7.3µM
COc1ccccc1NC(=O)CSc1nnc(-c2ccccc2C)o1	none (no result: ELG1 repair inh, BRCA1 expr up, IL2 activator)
O=C(Nc1cccc([N+](=O)[O-])c1)c1ccncc1	Nrf2 ARE act 11µM
c1ccc(C(c2nnnn2Cc2ccco2)N2CCN(c3nc4ccccc4s3)CC2)cc1 (stereo unspecified)	ELG1 repair inh 20.6µM
O=C1NC(=Nc2ccccc2)S/C1=C\C=C\c1ccco1	ELG1 repair inh inconclusive, Nrf2 ARE act 7.1µM
COc1ccc(C(=O)/C=C/c2ccc(N3CCCCC3)c([N+](=O)[O-])c2)c(OC)c1	Nrf2 ARE act 13µM
Nc1c(C(=O)Nc2ccccc2F)sc2nc(Cc3ccccc3)cc(C(F)(F)F)c12	ELG1 repair inh inconclusive, IL2 activator 51
CCC(=O)c1cn(CC(=O)NCc2ccco2)c2ccccc12	BRCA1 expr up 11µM (no result: ELG1 repair inh)
CCN(CC)C(=O)c1ccc(Nc2nnc(-c3ccc(O)cc3)c3ccccc23)cc1	ELG1 repair inh 16.4µM
